Several values for one entry are separate records, joined by “and”; a condition that tells them apart may be missing. Identical values can stand only once. Inconclusive results are not listed. Activity calls are given as the source filed them. Unless noted, calls come from the whole dose curve; as a rule, active = well fitted curve in the direction sought with a large enough effect; inconclusive = small, poorly fitted or top-dose-only effect, or another doubt; inactive = no such curve, though single readings can be large; an effect the other way counts as inactive or inconclusive.
Tests used:
[1] = biological target: ATP-dependent 6-phosphofructokinase (Trypanosoma brucei brucei) (UniProt O15648); assay: qHTS Assay to Find Inhibitors of T. brucei phosphofructokinase: hit validation (AID 492961);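 note: luminescence reports ADP formed as PFK phosphorylates fructose-6-phosphate with ATP; % is set by controls: 0 for no effect and ±100 for the full control effect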
ATP-dependent 6-phosphofructokinase (Trypanosoma brucei brucei), sequence (O15648 whole entry, looked up): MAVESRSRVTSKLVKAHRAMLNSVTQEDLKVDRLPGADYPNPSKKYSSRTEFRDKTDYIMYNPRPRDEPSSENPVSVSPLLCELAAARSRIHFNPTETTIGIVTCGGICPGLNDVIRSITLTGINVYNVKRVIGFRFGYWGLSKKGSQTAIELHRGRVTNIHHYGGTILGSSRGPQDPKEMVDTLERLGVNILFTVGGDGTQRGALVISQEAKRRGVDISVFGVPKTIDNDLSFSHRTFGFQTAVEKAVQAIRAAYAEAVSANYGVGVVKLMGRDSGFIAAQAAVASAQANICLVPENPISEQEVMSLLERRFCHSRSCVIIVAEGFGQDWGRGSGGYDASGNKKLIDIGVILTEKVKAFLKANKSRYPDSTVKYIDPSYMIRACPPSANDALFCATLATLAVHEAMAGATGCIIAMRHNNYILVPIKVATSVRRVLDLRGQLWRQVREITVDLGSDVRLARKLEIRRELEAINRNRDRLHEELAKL
Procedure, shortened: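 Inhibition of parasite PFK is measured as reduced ADP formation, quantified via luciferase after ATP depletion. Assay used 0.1 mM ATP, 0.5 mM F6P, 1.25 nM enzyme, 45 min incubation.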

[2] = biological target: Peroxisome proliferator-activated receptor gamma (Homo sapiens) (UniProt P37231); assay: qHTS assay for small molecule agonists of peroxisome proliferator-activated receptor gamma signaling (AID 588536; active = well fitted curve in the direction sought with a large enough effect in the signal ratio, with a control signal flat, not every such curve was filed as active; the % refers to the signal ratio;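 note: 0% = DMSO basal wells and 100% = rosiglitazone at 2 µM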)
Peroxisome proliferator-activated receptor gamma (Homo sapiens), sequence (P37231 whole entry, looked up): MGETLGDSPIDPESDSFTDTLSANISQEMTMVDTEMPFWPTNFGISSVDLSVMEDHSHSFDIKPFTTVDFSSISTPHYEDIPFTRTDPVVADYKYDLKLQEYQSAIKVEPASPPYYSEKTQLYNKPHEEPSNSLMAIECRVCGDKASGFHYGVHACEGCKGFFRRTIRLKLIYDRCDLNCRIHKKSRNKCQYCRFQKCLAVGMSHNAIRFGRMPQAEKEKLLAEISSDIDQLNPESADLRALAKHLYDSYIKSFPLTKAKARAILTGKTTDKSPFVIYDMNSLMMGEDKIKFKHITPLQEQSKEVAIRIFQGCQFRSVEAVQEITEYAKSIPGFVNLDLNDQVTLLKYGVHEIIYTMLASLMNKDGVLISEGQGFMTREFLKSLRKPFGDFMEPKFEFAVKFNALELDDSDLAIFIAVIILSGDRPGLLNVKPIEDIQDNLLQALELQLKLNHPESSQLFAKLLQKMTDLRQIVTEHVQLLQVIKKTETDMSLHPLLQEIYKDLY
Procedure, shortened: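 Cells were plated and held 6–6.5 h at 37 C, then compounds were added as a titration series. After a further 16 h, CCF4 dye was loaded for 2 h at room temperature and emission at 460/530 nm recorded.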

[3] = qHTS assay to identify small molecules that stimulate interleukin-8 (IL-8) secretion (AID 651758; active = well fitted activation curve with a large enough effect in the signal ratio; the % refers to the signal ratio; note: 0% is about no effect)
Procedure, shortened: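 Compounds are added to THP-1 cells (2000 per well) and left 16 hrs at 37 C. A labeled anti-IL-8 antibody pair is then added, and IL-8 secretion is measured by time-resolved FRET after 1-3 hrs at room temperature.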

[4] = qHTS profiling for inhibitors of Plasmodium falciparum proliferation (AID 504749); note: potency is the fitted concentration of half-maximal effect;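 for activity, negative = inhibition: 0% = DMSO vehicle and full inhibition = artemisinin control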; for all read-outs here: nearly all actives have a fitted effect of over 60% in size; details: P. falciparum in erythrocytes, SYBR Green DNA, 72 h; for activity, negative = inhibition: at 28.7 µM (top of the series)
Procedure, shortened: (§1)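 SYBR Green fluorescence (ex 485 nm, em 535 nm) reports parasite DNA after 72 h compound exposure of infected red cells at 0.3% parasitemia, 2.5% hematocrit; signal normalized to 0.29 uM artemisinin and vehicle wells.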

7G8 = assay: as above; details: P. falciparum in erythrocytes, SYBR Green DNA, 72 h; series mostly up to 28.7 µM
Procedure, shortened: as §1

AS120 = assay: as above; details: P. falciparum in erythrocytes, SYBR Green DNA, 72 h; series mostly up to 28.7 µM
Procedure, shortened: as §1

ATS189 = assay: as above; details: P. falciparum in erythrocytes, SYBR Green DNA, 72 h; series mostly up to 28.7 µM
Procedure, shortened: as §1

ATS95 = assay: as above; details: P. falciparum in erythrocytes, SYBR Green DNA, 72 h; series mostly up to 28.7 µM
Procedure, shortened: as §1

CP191 = assay: as above; details: P. falciparum in erythrocytes, SYBR Green DNA, 72 h; series mostly up to 28.7 µM
Procedure, shortened: as §1

CP237 = assay: as above; details: P. falciparum in erythrocytes, SYBR Green DNA, 72 h; series mostly up to 28.7 µM
Procedure, shortened: as §1

CP266 = assay: as above; details: P. falciparum in erythrocytes, SYBR Green DNA, 72 h; series mostly up to 28.7 µM
Procedure, shortened: as §1

Dd2 = assay: as above; details: P. falciparum in erythrocytes, SYBR Green DNA, 72 h; series mostly up to 28.7 µM
Procedure, shortened: as §1

ECU = assay: as above; details: P. falciparum in erythrocytes, SYBR Green DNA, 72 h; series mostly up to 28.7 µM
Procedure, shortened: as §1

GB4 = assay: as above; details: P. falciparum in erythrocytes, SYBR Green DNA, 72 h; series mostly up to 28.7 µM
Procedure, shortened: as §1

HB3 = assay: as above; details: P. falciparum in erythrocytes, SYBR Green DNA, 72 h; series mostly up to 28.7 µM
Procedure, shortened: as §1

P94_40 = assay: as above; details: P. falciparum in erythrocytes, SYBR Green DNA, 72 h; series mostly up to 28.7 µM
Procedure, shortened: as §1

PAD = assay: as above; details: P. falciparum in erythrocytes, SYBR Green DNA, 72 h; series mostly up to 28.7 µM
Procedure, shortened: as §1

TAB109 = assay: as above; details: P. falciparum in erythrocytes, SYBR Green DNA, 72 h; series mostly up to 28.7 µM
Procedure, shortened: as §1

TAB113 = assay: as above; details: P. falciparum in erythrocytes, SYBR Green DNA, 72 h; series mostly up to 28.7 µM
Procedure, shortened: as §1

[5] = biological target: Peroxisome proliferator-activated receptor gamma (Homo sapiens) (UniProt P37231); assay: qHTS assay for small molecule antagonists of peroxisome proliferator-activated receptor gamma signaling (AID 588537; active = well fitted inhibition curve with a large enough effect in the signal ratio, with a control signal flat, not every such curve was filed as active; the % refers to the signal ratio; note: potency is the fitted concentration of half-maximal effect;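 for activity, negative = inhibition: reporter cells co-stimulated with 50 nM rosiglitazone agonist during compound treatment; % of control where 0% means no effect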)
Procedure, shortened: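 Read-out: CCF4 fluorescence (ex 405, em 460/530 nm) after 2 h at RT. Cells were HEK293 carrying a UAS-bla reporter and treated 16 h at 37 C with compound plus rosiglitazone (50 nM final). Normalized to rosiglitazone and DMSO.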

CN1[C@H]2CC(OC(=O)[C@H](CO)c3ccccc3)C[C@H]1[C@H]1O[C@H]12 (stereo partly specified)
inactive: Potency [1] | outcome [2] | outcome [3] | activity, negative = inhibition ([4]; parasite line A) 1.25% | activity, negative = inhibition ([4]; parasite line B) -7.4% | Potency (7G8) | Potency (AS120) | Potency (ATS189) | Potency (ATS95) | Potency (CP191) | Potency (CP237) | Potency (CP266) | Potency (Dd2) | Potency (ECU) | Potency (GB4) | Potency (HB3) | Potency (P94_40) | Potency (PAD) | Potency (TAB109) | Potency (TAB113)

Cc1cccc(O)c1C
inactive: outcome [2] | Potency [5]

CCCCCC/C(C=O)=C\c1ccccc1
inactive: outcome [2]

CN(C)c1ccc(C2(c3ccc(N(C)C)cc3)OC(=O)c3cc(N(C)C)ccc32)cc1
inactive: outcome [2] | Potency [5]

C=C(C)c1ccccc1
inactive: outcome [3]

CO[C@H]1/C=C/O[C@@]2(C)Oc3c(C)c(O)c4c(O)c(c5c(c4c3C2=O)NC2(CCN(CC(C)C)CC2)N=5)=NC(=O)/C(C)=C\C=C\[C@H](C)[C@H](O)[C@@H](C)[C@@H](O)[C@@H](C)[C@H](OC(C)=O)[C@@H]1C
inactive: Potency [1] | Potency (CP266)
active: Potency ([4]; parasite line B) 4.47 µM | Potency (7G8) 7.08 µM | Potency (AS120) 12.6 µM | Potency (ATS189) 5.01 µM | Potency (ATS95) 8.91 µM | Potency (CP191) 8.91 µM | Potency (CP237) 10 µM | Potency (Dd2) 7.94 µM | Potency (ECU) 7.94 µM | Potency (GB4) 12 µM | Potency (HB3) 11.2 µM | Potency (P94_40) 8.91 µM | Potency (PAD) 10 µM | Potency (TAB109) 11.2 µM | Potency (TAB113) 7.94 µM

O=C(OCC(COC(=O)c1ccccc1)(COC(=O)c1ccccc1)COC(=O)c1ccccc1)c1ccccc1
inactive: outcome [3]

ClC1=C(Cl)C(Cl)(Cl)C(Cl)=C1Cl
inactive: outcome [2] | Potency [5]

Cc1cc(O)c(C(C)(C)C)cc1Sc1cc(C(C)(C)C)c(O)cc1C
active: Potency [5] 39.8 µM and 25.1 µM

O=Cc1ccc(Cl)c(Cl)c1
inactive: outcome [2]

O=C1OC2(c3cc(Br)c(O)c(Br)c3Oc3c2cc(Br)c(O)c3Br)c2c(Cl)c(Cl)c(Cl)c(Cl)c21
inactive: outcome [2] | outcome [3]

O=C=Nc1ccc(Cc2ccc(N=C=O)cc2)cc1
inactive: outcome [3]

From PubChem BioAssay (NCATS)
